Among all 330,000 compounds or so, about 1,100 (0.33%) were called active. This excerpt belongs to a sample that is enriched for actives. Values without a mark were called inactive.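 The calls were made as follows: active = inhibition above about 40% at 20 µM (limit read from the data); inactive = the rest.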

Sequence of Apelin receptor (Homo sapiens) (P35414 whole entry, looked up): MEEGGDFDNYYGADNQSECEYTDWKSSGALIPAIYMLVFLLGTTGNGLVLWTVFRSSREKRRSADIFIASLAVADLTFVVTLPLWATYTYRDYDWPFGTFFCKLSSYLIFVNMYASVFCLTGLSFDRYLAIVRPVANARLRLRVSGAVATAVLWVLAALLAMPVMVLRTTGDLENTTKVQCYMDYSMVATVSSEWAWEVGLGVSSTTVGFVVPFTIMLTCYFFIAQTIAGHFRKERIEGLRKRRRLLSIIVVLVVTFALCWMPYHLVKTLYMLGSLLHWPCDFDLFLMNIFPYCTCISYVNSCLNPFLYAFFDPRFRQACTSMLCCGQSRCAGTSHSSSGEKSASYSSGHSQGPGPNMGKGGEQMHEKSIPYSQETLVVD

This assay concerns the target Apelin receptor (Homo sapiens) (UniProt P35414). Nature of the assay: blockade of apelin-induced APJ beta-arrestin recruitment – CHO-K1 cells, beta-arrestin complementation, luminescence, primary screen (AID 2521).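 Also: cells challenged with 10 nM apelin-13 agonist together with compound; plate controls were apelin-13 plus DMSO wells for no effect and DMSO wells lacking apelin-13 for full effect.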 The note with it: at 20 µM, stronger effect = higher value. For orientation: Recruitment of arrestin is a read-out of receptor activation apart from second messengers.
For `CC/C(=N\NC(=O)c1ccccc1O)c1c(O)n(Cc2ccccc2)c(=O)[nH]c1=O`, the inhibition is -28%.

With `C=CC12CN(C)[C@@H]3C4CO[C@H](C[C@H]41)[C@]1(C(=O)Nc4ccccc41)[C@@H]32` (stereo not given in full), the inhibition was -19.7%.

On to `CCOC(=O)c1c(N)n(Cc2ccccc2)c2nc3ccccc3nc12`, for which the inhibition is 42.7% (active). For `COc1cc(Cn2c(N)c(C(=O)NCc3ccco3)c3nc4ccccc4nc32)cc(OC)c1OC`, the inhibition was 34%. In the case of `COc1ccc(Br)cc1CNCCc1cccc(Cl)c1`, the inhibition was 17.7%.

As usually defined, the inhibition is the change of the read-out against control, counted positive when it falls.
